# VACV mCherry inh – inhibitors of vaccinia virus infection (mCherry reporter signal); Vaccinia virus mCherry reporter infection, fluorescence; 0.63% of 310,000 active; Potency, µM (series often up to 36.5 µM), inactives show at the top dose activity change, negative = inhibition, actives largely listed as inhibitors; calls by dose curve; tested in A549 cells; further: potency means the concentration at half of the fitted maximal effect; nearly all actives have a fitted effect of over 35% in size
# HCMV inh – blocks human cytomegalovirus replication | AID 1259415 | activity change, negative = inhibition, % at 57.5 µM | 4.5% of 410,000 active | HFF cells, HCMV-luciferase reporter, 72 h; stronger effect = lower value; in the data active means activity change below about -60%; inconclusive means no clear call, values can overlap the other calls; inactive means above about -39%
#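 Two-dose cell screen: HFF monolayers treated with compounds and infected with luciferase-expressing HCMV at 1 PFU/cell, 72 h at 37C, then lysed for luciferase measurement.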
# VACV Venus inh – inhibitors of vaccinia virus (Venus reporter); 0.46% of 330,000 active; Vaccinia virus Venus reporter expression, fluorescence; Potency, µM (titrated, usually from 36.5 µM), inactives show at the highest dose activity change, negative = inhibition, hits mostly inhibitors; calls by dose curve; tested in A549 cells; further: potency means the concentration at half of the fitted maximal effect; nearly all actives have a fitted effect of over 30% in size
# HCV inh – HCV inhibition; Huh7.5.1 HCVcc-Cre infection, luciferase reporter, 44 h; Potency, µM (titrated, usually from 41.8 µM), inactives show at the top dose activity change, negative = inhibition, hits mostly inhibitors; 3.4% of 340,000 active; active means well fitted inhibition curve with a large enough effect; inconclusive means small, poorly fitted or top-dose-only effect, or another doubt; inactive means no such curve, though single readings can be large or run the other way; further: potency means the concentration at half of the fitted maximal effect
#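 HCVcc-Cre virus at an moi near 0.5 was added right after compound to cells cultured 4 h from seeding (1,000 cells/well). Luciferase activity was determined 44 h later, 15 min after substrate addition at RT.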
# FMDV antiviral – antivirals against foot and mouth disease virus | 1.2% of 410,000 active | FMDV antiviral cell-based qHTS | Potency, µM (highest dose often 57.9 µM), for the others: at the top dose activity change, negative = inhibition, actives largely listed as inhibitors; calls by dose curve; tested in HEK293T cells; further: read-out not given here; potency means the concentration at half of the fitted maximal effect; nearly all actives have a fitted effect of over 45% in size
# An asterisk follows results filed as active; i = inactive; u = inconclusive; x = no result given; [ ] = dose if it differs, or a comment. The list is not random: actives were taken first. Their share in the collection is about 7.3%. On the % scale 0 is the no-effect control and ±100 the full control effect.
SMILES,VACV mCherry inh,HCMV inh,VACV Venus inh,HCV inh,FMDV antiviral
ON=C(c1ccccc1)c1ccc2c3c(cccc13)CC2,-19.7%,-62.3*,u,x,u
Cc1nc2ccccc2n1CC(O)COc1ccc(Br)cc1 (configuration not stated),-19.3%,-80.3*,-10.8%,u,u
O=C(Nc1ccccc1)c1cccc(N2C(=O)C3C4C=CC(C5CC45)C3C2=O)c1 (configuration not stated),-8.2%,-23.6,-19.8%,u,-23.4%
Cc1ccc(C(=O)NC2CCN(Cc3ccccc3)CC2)cc1S(=O)(=O)N1CCOCC1,-21.6%,u,-22.2%,u,-27.4%
CCOc1ccccc1CN1[C@@H](c2ccc(OC)cc2)CC(C(=O)OC)(C(=O)OC)[C@H]1c1ccccc1,-23.8%,u,-1.9%,x,-11.2%
O=C(CSc1ncc(-c2ccc(F)cc2)n1Cc1ccco1)Nc1ccc2c(c1)OCO2,-18.5%,11.9,u,u,29.3%
Cc1c(Cl)cccc1-n1ncc(C(=O)Nc2ccc3c(c2)OCCO3)c1C1CCN(C(=O)OC(C)(C)C)CC1,-5.1%,-82.3*,-15.0%,x,-4.5%
CCC(C)NCC(O)(c1ccc(Cl)cc1)c1ccc(Cl)cc1 (configuration not stated),-11.7%,-25.4,1.5%,-15.7%,0.0%
CCOC(=O)[C@H]1[C@H]2COc3ccc(Cl)cc3[C@@H]2N2C(=O)c3ccccc3NC(=O)[C@@]12C,-25.6%,-69.6*,-18.5%,-12.2%,u
COc1ccc(CCC(=O)N2CCN(c3ccc([N+](=O)[O-])cc3)CC2)cc1OC,-9.3%,-67.7*,-17.7%,31.6µM*,u
Cc1cc(C2(c3ccc(O)c(C)c3)OC(=O)c3ccccc32)ccc1O,-23.6%,-29.3,-6.4%,25.0%,10.1%
COc1ccc(-c2cc(C)nc3c(-c4ccccc4)cnn23)cc1,-13.2%,36.9,-11.4%,11.2µM*,u
Cc1ccc(S(=O)(=O)NCCC(=O)NNC(=O)c2ccccc2O)cc1C,-27.2%,-13.7,-20.7%,3.16µM*,-13.8%
CC(C)CNC(=O)C1(C)CCCN1C(=O)C(C)(C)Oc1ccc(Cl)cc1 (configuration not stated),-2.0%,39.3,1.3%,x,-13.3%
Cn1nc(-c2ccc(OCC(N)=O)cc2)c2ccccc2c1=O,x,79.4,x,15.4%,12.0%
O=C(Nc1cc(-c2ccc(Cl)cc2)no1)c1ccc(F)cc1,-17.6%,2.4,-5.2%,x,1.7%
O=C(N/N=C/c1ccco1)c1cc2ccccc2o1,x,-11.0,x,6.9%,61.0%
N#CC1=C(N)Oc2cc(N)ccc2C1c1cccc(Br)c1 (configuration not stated),x,-74.7*,x,-13.0%,-14.8%
CCOc1ccc(NC(=O)CC2C(=O)N(c3cccc(C)c3)C(=O)N2Cc2ccco2)cc1 (configuration not stated),1.0%,-19.8,-0.7%,x,3.0%
CSc1ccc(CCNc2ncnc3onc(-c4ccc(Cl)cc4)c23)cc1,-13.4%[7.34 µM],u,-9.9%[7.34 µM],x,u
COc1ccc(CC(=O)NCc2ccc3c(c2)CCN3C(=O)c2cccc(C)c2)cc1,-11.0%,-14.1,-12.2%,x,u
Cc1ccc(C(=O)Nc2ccc(Cl)c(-c3nc4ncccc4o3)c2)c(C)c1,-7.6%,16.1,-8.0%,x,21.5%
CCN(CC)C(=O)c1ccc(-c2nnc(Nc3ccc(O)cc3)c3ccccc23)cc1,x,-74.5*,x,-25.8%,-24.1%
CCN(Cc1ccccc1)S(=O)(=O)c1cc(C(=O)NCC2CCCCC2)ccc1OC,-7.4%,-83.0*,u,u,-29.3%
O=C(Nn1cnnc1)c1ccc(Cl)c(Cl)c1,x,-14.7,x,5.1%,3.2%
SMILES,VACV mCherry inh,HCMV inh,VACV Venus inh,HCV inh,FMDV antiviral
FC(F)(F)c1ccccc1CN1CCCC(N2CCN(c3ccccc3)CC2)C1 (configuration not stated),x,-60.9*,x,8.6%,-13.4%
Cc1nc2c(-c3ccccc3)cnn2c(N)c1-c1ccccc1,u,-91.2*,u,u,u
Cc1ccc(CCNC(=O)c2c3c(nc4ccccc24)C(=O)N(C2CCCCC2)C3)cc1,-14.5%,8.4,-15.1%,x,-20.2%
COc1ccc(C2=NN(c3ccccc3)C(=O)/C2=C\c2ccc(O)c(OC)c2)cc1,u,7.6,-9.0%,7.5%,36.7%
COc1ccc(NC(=O)COC(=O)c2c(NC(C)=O)sc(C)c2C)cc1,i,-3.0,u,x,-3.6%
COc1ccc(C2CC23N=C(c2ccccc2)OC3=O)cc1 (configuration not stated),i,-7.5,-17.7%,27.1%,22.4µM*
O=C1CN(S(=O)(=O)c2ccc(Cl)cc2C(F)(F)F)CCN1,1.8%,-60.3*,-7.1%,12.9%,3.6%
Cc1ccccc1Nc1c(-c2ccsc2)nc2c(C)cccn12,-2.4%,-84.4*,-11.9%,x,u
COCCn1c(=O)c(-c2cccs2)nc2cnc(N(C)C)nc21,x,x,x,x,-16.0%
COc1ccc(CN(C)C(=O)c2cccc(S(=O)(=O)N3CCN(c4ccccc4)CC3)c2)c(OC)c1OC,u,-69.8*,-28.5%,8.91µM*,u
COc1cccc(Cn2c(NCc3cccnc3)nc3c2c(=O)n(C)c(=O)n3C)c1,4.47µM*,-25.6,u,5.3%,u
CSc1ccc(CN(C)C(=O)c2cccc(S(=O)(=O)N3CCN(Cc4ccccc4)CC3)c2)cc1,-28.4%,u,-24.7%,u,15.8µM*
Cn1c(=O)[nH]c(=O)c2[nH]c(CN3CCN(Cc4ccccc4)CC3)nc21,i,-33.6,1.1%,11.4%,0.3%
c1ccc2c(c1)OCCOCCOCCOCCOCCOc1ccccc1OCCOCCOCCO2,u,-97.9*,-26.8%,u,u
O=C1NC(=O)C(=Cc2ccccc2[N+](=O)[O-])C(=O)N1,-0.4%,-3.1,3.2%,32.0%,-10.5%
Cc1ccc(NC(=O)CSCC(=O)Nc2cc(S(=O)(=O)N3CCOCC3)ccc2OC(C)C)cc1,x,61.9,x,-2.9%,8.2%
Cc1csc2ncnc(N3CCN(C(=S)Nc4ccc(C(F)(F)F)cc4)CC3)c12,x,-71.0*,x,-7.9%,10.1%
CCOCCCN(C)C1CCN(C(=O)c2oc3ccccc3c2NC(=O)Cc2ccc([N+](=O)[O-])cc2)CC1,i,-19.2,-17.2%,-27.5%,25.1%
CCOc1ccc2nc(SCC#N)c(C#N)cc2c1,x,-67.9*,x,-14.6%,0.0%
Cc1ccc(C)c(S(=O)(=O)N2CCN(Cc3cc4c(cc3O)OCO4)CC2)c1,u,1.0,u,11.5%,-11.2%
CCOc1ccc(C(=O)NCC(c2ccc(Cl)cc2)N2CCCCC2)cc1 (configuration not stated),-0.6%,-1.9,-11.7%,x,-15.7%

# From PubChem
